Each structure is given as a SMILES string. The panel holds about 83,000 compounds, 20% with a hit somewhere; the sample as a whole holds those more often.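 Single-concentration screen, 48 h exposure, 96-well plates. Endpoint: percent growth. Below 10 = active.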 Unmarked numbers belong to inactive results. Calls of active or inactive are those of the source.

The text below walks through data of PubChem BioAssay (NCI).

What all share (test): NCI-60 one-dose screen, 48 h (100 = growth as untreated, 0 = no growth, -100 = all killed)
One test deals with HT29 colon. Particulars: 10 µM unless noted.
The next test deals with SNB-19 CNS. The note with it: 10 µM unless noted.
A further test relates to U251 CNS. Particulars: 10 µM unless noted.
A further test relates to PC-3 prostate. The note with it: 10 µM unless noted.
A further test concerns SK-MEL-5 melanoma. The note with it: 10 µM unless noted.
Another test has as its system UACC-62 melanoma. Particulars: 10 µM unless noted.
In another test the test system is LOX IMVI melanoma. Particulars: 10 µM unless noted.
In the next test the test system is SK-MEL-28 melanoma. The note with it: 10 µM unless noted.
A further test deals with EKVX NSCLC. The note with it: 10 µM unless noted.
The test system of the next test is SN12C renal. Particulars: 10 µM unless noted.
The next test concerns UO-31 renal. Particulars: 10 µM unless noted.
Another test deals with TK-10 renal. The note with it: 10 µM unless noted.
The subject of a further test is ACHN renal. The note with it: 10 µM unless noted.
The subject of the next test is CAKI-1 renal. The note with it: 10 µM unless noted.
Another test concerns A498 renal. Particulars: 10 µM unless noted.
A further test has as its system MOLT-4 leukemia. The note with it: 10 µM unless noted.
Another test has as its system SK-MEL-2 melanoma. The note with it: 10 µM unless noted.
The next test relates to CCRF-CEM leukemia. The note with it: 10 µM unless noted.
A further test concerns SNB-75 CNS. Particulars: 10 µM.

With `CN(CCCCCl)P(=O)(OCc1ccc([N+](=O)[O-])o1)C(F)(F)C[C@H](NC(=O)CNC(=O)c1ccc(N=[N+]=[N-])cc1)C(=O)NCCc1ccc(O)cc1` (stereo partly specified), the growth in the test with HT29 colon is 86.3%; in the test with SNB-19 CNS it was 94.1%; in the test with U251 CNS, 69.1%; in the test on PC-3 prostate it was 101%; in the test with SK-MEL-5 melanoma, 91.3%; in the test on UACC-62 melanoma it was 59.7%. The growth in the test with LOX IMVI melanoma is 79.3%; with SK-MEL-28 melanoma it was 63.9%; with EKVX NSCLC it was 102%; in the test with SN12C renal, 95.2%; in the test on UO-31 renal, 84.7%; in the test on TK-10 renal, 121%. Moreover, the growth in the test on ACHN renal was 106%; in the test on CAKI-1 renal, 105%; in the test on A498 renal, 104%; in the test on MOLT-4 leukemia, 74.7%.

`COc1cc(NCCCCCN)c2ncccc2c1`: the growth with U251 CNS is 107%; with PC-3 prostate it was 108%; in the test with LOX IMVI melanoma, 103%; in the test on SK-MEL-28 melanoma, 114%; in the test on SK-MEL-2 melanoma it was 126%; with EKVX NSCLC it was 113%. For the same molecule, the growth is 86.9% in the test with UO-31 renal; 119% in the test with TK-10 renal; 96.7% in the test on CAKI-1 renal; 116% in the test on A498 renal; -24% (active) with CCRF-CEM leukemia; 88.3% in the test with MOLT-4 leukemia.

Turning to `O=c1cc(Cc2ccc([N+](=O)[O-])cc2)[nH]c(=O)[nH]1`, the growth in the test with SNB-75 CNS was 94.4%; with SNB-19 CNS, 97%; in the test on U251 CNS, 103%; in the test with PC-3 prostate, 92.6%; in the test with SK-MEL-5 melanoma, 109%; with UACC-62 melanoma it was 99.9%. Besides, the growth in the test with LOX IMVI melanoma is 103%; in the test on SK-MEL-2 melanoma, 94.6%; in the test on EKVX NSCLC, 115%; in the test on SN12C renal, 98.4%; in the test with UO-31 renal, 67%; with TK-10 renal it was 97.9%. The growth with ACHN renal is 98.1%; in the test with CAKI-1 renal, 110%; in the test with A498 renal, 110%; with CCRF-CEM leukemia, 91.1%; in the test with MOLT-4 leukemia, 94.9%.

For the molecule `COc1ccc(/C=C\c2cc(OC)c(OC)c(OC)c2)cc1OC(=O)c1cccc(Cn2cc(CCOC(=O)c3cccc(Cn4nnc5c4C(=O)c4ccccc4C5=O)c3)nn2)c1`, the growth with HT29 colon was 12.2%; in the test with SNB-19 CNS, 28.6%; in the test on U251 CNS, 23.8%; with PC-3 prostate, 22.8%; in the test with SK-MEL-5 melanoma it was -28.8% (active); in the test on UACC-62 melanoma, 45.7%. In addition, the growth is 21.2% in the test with LOX IMVI melanoma; 58% in the test with SK-MEL-28 melanoma; 50.9% with SK-MEL-2 melanoma; 58.3% in the test with EKVX NSCLC; 18.9% in the test on SN12C renal; 36.6% in the test with UO-31 renal. Further, the growth in the test on TK-10 renal was 76.4%; in the test with ACHN renal, 17.2%; with CAKI-1 renal, 31.2%; in the test on A498 renal, -4.1% (active); in the test on CCRF-CEM leukemia it was 8.91% (active); in the test with MOLT-4 leukemia, 20.7%.

Take `COc1ccc(-c2[nH]nc(N)c2-c2cc(OC)c3c(c2)OCO3)cc1`: the growth in the test with HT29 colon is 26%; in the test with SNB-19 CNS it was 68.8%; in the test on U251 CNS, 54.7%; in the test with PC-3 prostate, 93.7%; with SK-MEL-5 melanoma, 54.2%; with UACC-62 melanoma, 37.2%. Also, the growth is 56.5% in the test on LOX IMVI melanoma; 60% in the test with SK-MEL-28 melanoma; 72.9% in the test on EKVX NSCLC; 52% in the test on SN12C renal; 68.1% in the test on UO-31 renal; 84.8% with TK-10 renal. Also, the growth was 73.8% with ACHN renal, 53.4% with CAKI-1 renal and 43.2% in the test with A498 renal.

As to `COC(=O)c1cc(=O)nc(N/N=C/c2ccco2)s1`, the growth is 106% with HT29 colon; 105% in the test with SNB-19 CNS; 104% in the test on U251 CNS; 95.7% in the test on PC-3 prostate; 99.6% in the test on SK-MEL-5 melanoma; 106% with UACC-62 melanoma. In addition, the growth is 101% with LOX IMVI melanoma; 104% in the test on SK-MEL-28 melanoma; 117% in the test with SK-MEL-2 melanoma; 102% with SN12C renal; 87.5% in the test on UO-31 renal; 118% in the test with TK-10 renal. In addition, the growth is 104% in the test on ACHN renal; 105% in the test with CAKI-1 renal; 99.5% with A498 renal; 95.6% in the test with CCRF-CEM leukemia; 94.9% in the test on MOLT-4 leukemia.

Regarding `O=C(Nc1ccc2c(c1)OCCO2)C(=O)c1c[nH]c2ccccc12`, the growth in the test with HT29 colon is 4.06% (active); in the test with SNB-19 CNS, 46.9%; in the test with U251 CNS, 34%; in the test with PC-3 prostate, 28.9%; with SK-MEL-5 melanoma, 29.7%; in the test on UACC-62 melanoma it was 33.1%. Also, the growth with LOX IMVI melanoma was 36.1%; with SK-MEL-28 melanoma, 53%; in the test on EKVX NSCLC it was 52.9%; with SN12C renal, 42.4%; with UO-31 renal, 50.9%; with TK-10 renal, 75.1%. Also, the growth with ACHN renal was 57.4%; in the test on CAKI-1 renal it was 49.7%; in the test on A498 renal, 26.3%; in the test with MOLT-4 leukemia, 16.8%.

Consider `O=C1/C(=C/c2ccccc2)Oc2ccc(O)c(I)c21`, for which the growth with HT29 colon was 105%; in the test with SNB-19 CNS it was 99.1%; in the test on U251 CNS, 93%; in the test with PC-3 prostate, 89.6%; in the test on UACC-62 melanoma, 86.1%; in the test on LOX IMVI melanoma, 93.8%. For the same molecule, the growth was 112% with SK-MEL-28 melanoma; 95.3% with SK-MEL-2 melanoma; 50.8% in the test with EKVX NSCLC; 85.7% in the test on SN12C renal; 58.5% with UO-31 renal; 181% with TK-10 renal. The growth is 103% in the test on ACHN renal, 78.6% with CAKI-1 renal, 94.7% with CCRF-CEM leukemia and 95.6% in the test on MOLT-4 leukemia.

For the molecule `Fc1ccc(CNCCNc2ncnc3c2cnn3-c2ccccc2)cc1`, the growth in the test with HT29 colon is 93.1%; in the test with U251 CNS it was 84%; with PC-3 prostate, 86.6%; in the test on UACC-62 melanoma, 101%; with LOX IMVI melanoma, 89.4%; in the test on SK-MEL-28 melanoma, 110%. The growth with SK-MEL-2 melanoma is 113%; with SN12C renal it was 89.2%; with UO-31 renal, 62.1%; in the test on TK-10 renal, 102%; in the test with ACHN renal, 100%; with CAKI-1 renal, 87.2%. In addition, the growth with A498 renal was 77.1%; in the test on CCRF-CEM leukemia, 86.9%; in the test with MOLT-4 leukemia it was 89.1%.

As to `CCCCCCCCCCCCCCCCCCNC(=O)[C@H]1CSC(c2ccc(OC)cc2O)N1` (stereo partly specified), the growth in the test with HT29 colon is 45.3%; with SNB-19 CNS, 81.2%; with U251 CNS, 63.9%; in the test with PC-3 prostate, 69.7%; with SK-MEL-5 melanoma it was 93.1%; in the test with UACC-62 melanoma, 74.9%. Besides, the growth in the test on LOX IMVI melanoma was 62.4%; in the test with SK-MEL-28 melanoma, 50.5%; with SK-MEL-2 melanoma, 75.6%; with EKVX NSCLC it was 102%; in the test on SN12C renal it was 14.3%; in the test with UO-31 renal, 53.5%. The growth in the test on TK-10 renal was 94.7%; with ACHN renal, 88.1%; in the test on CAKI-1 renal it was 89.8%; with A498 renal, 81.3%; in the test with CCRF-CEM leukemia, 6.93% (active); in the test with MOLT-4 leukemia, 17.3%.

Consider `CCOc1cc2c(Cl)ncnc2c(OCC)c1OCC`, for which the growth is 97.3% in the test with SNB-19 CNS; 82.6% with U251 CNS; 18.1% with PC-3 prostate; 77.4% in the test on SK-MEL-5 melanoma; 64.3% in the test on UACC-62 melanoma; 83.1% in the test with LOX IMVI melanoma. Also, the growth in the test on SK-MEL-28 melanoma was 58.1%; with SK-MEL-2 melanoma, 52.2%; in the test on EKVX NSCLC, 88.4%; in the test on SN12C renal, 94%; with UO-31 renal, -17.7% (active); with TK-10 renal, 105%. The growth in the test on ACHN renal was 60.1%; in the test on A498 renal, 91.1%; with CCRF-CEM leukemia, 11.2%; with MOLT-4 leukemia, 21.7%.
